From PubChem BioAssay (Tox21)
Results filed as inconclusive are left out. Active and inactive are the calls of the source. Unless noted, calls follow the shape of the dose curve; as a rule, active = well fitted curve in the direction sought with a large enough effect in the repeat runs; inconclusive = weak or mixed curves; inactive = no such curve, though single readings can be large; an effect the other way counts as inactive or inconclusive.

Experiments:
[1] = Human pregnane X receptor (PXR) small molecule agonists, qHTS cell viability counter screen (AID 1346977); also: nearly all actives have a fitted effect of over 50% in size; also: potency is read from the fitted curve at half-maximal effect
Summary of the method: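 Measures live-cell protease fluorescence (CellTiter-Fluor) in PXR-Luc HepG2 cells treated 24hr with compounds at 37C. Cells had 5hr to attach before pin transfer of DMSO solutions.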

[2] = Caspase-3/7 induction in HepG2 cells by small molecules, qHTS assay (AID 1346978); also: nearly all actives have a fitted effect of over 15% in size
Summary of the method: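 Wild-type HepG2 cells, 2,000/well, settled 5 hr at 37 C and 5% CO2, then compound-treated for 17 hr; caspase-3/7 activity read by luminescent Caspase-Glo 3/7 after 30 min at room temperature.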

[3] = Caspase-3/7 induction in CHO-K1 cells by small molecules, qHTS assay (AID 1346980); also: nearly all actives have a fitted effect of over 15% in size
Summary of the method: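 Wild-type CHO-K1 cells exposed to compounds for 17hr at 37 C, 5% CO2. Caspase-3/7 activity then measured by Caspase-Glo 3/7 luminescence after 30min at room temperature.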

[4] = target: Nuclear receptor subfamily 1 group I member 2 (Rattus norvegicus) (UniProt Q9R1A7); assay: Rat pregnane X receptor (rPXR) activation by small molecules, qHTS assay (AID 1346983); conditions: rPXR luciferase reporter cells, One-Glo luminescence, 24 h; max activation: active compounds read high; also: nearly all actives have a fitted effect of over 20% in size
Summary of the method: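 Cell-based rPXR activation assay: rPXR cells, 2,000 per well, rested 5hr at 37 C, then exposed to compounds in DMSO for 24 hr at 37 C. Luciferase activity read by One-Glo luminescence after 30 min at room temperature.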

[5] = target: Nuclear receptor subfamily 1 group I member 2 (Homo sapiens) (UniProt O75469); assay: CYP3A4 induction through human pregnane X receptor (PXR) by small molecules, qHTS assay (AID 1346984); also: nearly all actives have a fitted effect of over 40% in size
Sequence of Nuclear receptor subfamily 1 group I member 2 (Homo sapiens) (O75469 whole entry, looked up): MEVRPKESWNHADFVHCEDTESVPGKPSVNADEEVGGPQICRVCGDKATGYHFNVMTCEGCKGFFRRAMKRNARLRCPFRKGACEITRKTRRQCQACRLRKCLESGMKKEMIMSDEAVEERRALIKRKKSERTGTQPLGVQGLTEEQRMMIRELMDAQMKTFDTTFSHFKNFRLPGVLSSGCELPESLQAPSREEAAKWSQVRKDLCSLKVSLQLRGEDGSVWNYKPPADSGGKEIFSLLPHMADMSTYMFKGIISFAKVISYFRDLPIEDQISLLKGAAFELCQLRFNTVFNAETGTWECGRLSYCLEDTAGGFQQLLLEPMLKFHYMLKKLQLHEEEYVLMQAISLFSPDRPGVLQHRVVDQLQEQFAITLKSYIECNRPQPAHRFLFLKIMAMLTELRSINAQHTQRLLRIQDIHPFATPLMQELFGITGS
Summary of the method: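 Quantitative HTS in DPX-2 cells, i.e. HepG2 transfected with PXR response element and CYP3A4-promoter luciferase. Compounds in DMSO incubated 24hr at 37C; then P450-Glo CYP3A4 substrate, 3uM final, 3hr; One-Glo luminescence.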

[6] = target: Nuclear receptor subfamily 1 group I member 2 (Homo sapiens) (UniProt O75469); assay: Human pregnane X receptor (PXR) activation by small molecules, qHTS assay (AID 1346985); also: nearly all actives have a fitted effect of over 40% in size
Summary of the method: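 DPX-2 cells (HepG2 co-transfected with a PXR response element and a CYP3A4-promoter luciferase construct) were seeded at 2,000 per well, rested 5 hr at 37C, then exposed to DMSO-dissolved compounds for 24 hr. Activation was read as luciferase luminescence.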

[7] = target: Acetylcholinesterase (Homo sapiens) (UniProt P22303); assay: Acetylcholinesterase (AChE) small molecule antagonists: colormetric cell-based qHTS assay (AID 1347395; calls by dose curve; also: nearly all actives have a fitted effect of over 30% in size; also: potency is read from the fitted curve at half-maximal effect)
Sequence of Acetylcholinesterase (Homo sapiens) (P22303 whole entry, looked up): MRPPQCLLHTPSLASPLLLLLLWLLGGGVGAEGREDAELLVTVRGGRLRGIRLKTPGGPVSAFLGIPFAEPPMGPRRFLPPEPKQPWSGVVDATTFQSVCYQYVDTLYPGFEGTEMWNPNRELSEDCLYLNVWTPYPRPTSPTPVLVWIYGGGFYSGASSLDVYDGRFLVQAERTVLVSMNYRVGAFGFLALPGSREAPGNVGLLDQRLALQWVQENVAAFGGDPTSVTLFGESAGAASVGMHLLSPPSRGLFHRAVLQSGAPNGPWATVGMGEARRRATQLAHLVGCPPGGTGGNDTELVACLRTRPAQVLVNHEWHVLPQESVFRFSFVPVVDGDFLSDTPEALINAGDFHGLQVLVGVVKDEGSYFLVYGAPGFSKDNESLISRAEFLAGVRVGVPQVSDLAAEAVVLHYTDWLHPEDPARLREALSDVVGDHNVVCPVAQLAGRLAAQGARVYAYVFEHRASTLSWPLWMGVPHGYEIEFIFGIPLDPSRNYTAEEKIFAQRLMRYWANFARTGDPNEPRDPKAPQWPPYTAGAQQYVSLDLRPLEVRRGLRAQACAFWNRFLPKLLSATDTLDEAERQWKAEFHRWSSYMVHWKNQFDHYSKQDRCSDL
Summary of the method: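 Endogenous AChE of human neuroblastoma SH-SY5Y cells was measured with an Ellman-type DTNB/acetylthiocholine mix. Compound pretreatment lasted 30 min at 37 C; substrate reaction ran 90 min at 37 C.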

[8] = target: Acetylcholinesterase (Homo sapiens) (UniProt P22303); assay: Acetylcholinesterase (AChE) small molecule antagonists: enzyme-based qHTS assay (AID 1347397; calls by dose curve; also: nearly all actives have a fitted effect of over 55% in size; also: potency is read from the fitted curve at half-maximal effect); conditions: Potency: AChE enzyme activity inhibition
Summary of the method: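 Colorimetric DTNB read-out of thiocholine released from acetylthiocholine by recombinant human AChE (50 mU/mL as dispensed). Compounds were preincubated 30 min at RT before substrate/DTNB addition, with a 10 min RT reaction.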

[9] = target: Acetylcholinesterase (Homo sapiens) (UniProt P22303); assay: Acetylcholinesterase (AChE) small molecule antagonists: fluorescence cell-based qHTS assay (AID 1347398; calls by dose curve; also: nearly all actives have a fitted effect of over 50% in size; also: potency is read from the fitted curve at half-maximal effect); conditions: Potency: AChE activity
Summary of the method: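 SH-SY5Y, 2,000 cells/well, attached overnight; cmpd 30 min 37 C; acetylthiocholine/Thiolite Green cocktail 40 min RT; fluorescence Ex/Em 490/520 nm.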

[10] = target: Acetylcholinesterase (Homo sapiens) (UniProt P22303); assay: Acetylcholinesterase (AChE) small molecule antagonists: enzyme-based qHTS assay with human liver microsomes (AID 1347399; calls by dose curve; also: nearly all actives have a fitted effect of over 60% in size; also: potency is read from the fitted curve at half-maximal effect); conditions: Potency: qHTS inhibition
Summary of the method: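 Recombinant human AChE (50 mU/mL in the enzyme mix) and human liver microsomes (0.25 mg/mL final) were preincubated with compound and NADPH (0.25 mg/mL final) for 30 min at 37 C. Acetylthiocholine/DTNB was then added; thiocholine was read colorimetrically after 10 min at room temperature.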

[11] = target: Cytochrome P450 2C19 (Homo sapiens) (UniProt P33261); assay: Cytochrome P450 Family 2 Subfamily C Member 19 (CYP2C19) small molecule antagonists: luciferase reporter qHTS assay (AID 1671197); also: nearly all actives have a fitted effect of over 65% in size; also: potency is read from the fitted curve at half-maximal effect; as to activity change, negative = inhibition: series mostly up to about 120 µM
Sequence of Cytochrome P450 2C19 (Homo sapiens) (P33261 whole entry, looked up): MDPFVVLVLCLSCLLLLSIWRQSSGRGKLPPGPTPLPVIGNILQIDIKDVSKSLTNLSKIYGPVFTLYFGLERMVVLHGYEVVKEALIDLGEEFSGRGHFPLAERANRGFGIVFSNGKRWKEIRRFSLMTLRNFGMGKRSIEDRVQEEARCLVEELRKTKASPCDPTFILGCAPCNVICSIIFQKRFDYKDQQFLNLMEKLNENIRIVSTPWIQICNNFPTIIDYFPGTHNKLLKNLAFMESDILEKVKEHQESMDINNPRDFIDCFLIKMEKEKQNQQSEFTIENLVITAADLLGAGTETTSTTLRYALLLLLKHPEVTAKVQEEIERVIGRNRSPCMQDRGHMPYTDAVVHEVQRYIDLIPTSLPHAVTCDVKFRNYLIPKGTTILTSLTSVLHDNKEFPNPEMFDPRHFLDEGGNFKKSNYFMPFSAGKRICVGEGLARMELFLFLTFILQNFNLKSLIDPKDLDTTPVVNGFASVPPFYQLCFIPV
Summary of the method: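 Light output is proportional to CYP2C19 activity: proluciferin substrate is converted to luciferin, then detected by a luciferin detection reagent that also stops the 1 h, 37C NADPH-driven reaction. Ketoconazole serves as positive control.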

[12] = target: Cytochrome P450 2C9 (Homo sapiens) (UniProt P11712); assay: Cytochrome P450 Family 2 Subfamily C Member 9 (CYP2C9) small molecule antagonists: luciferase reporter qHTS assay (AID 1671198); also: nearly all actives have a fitted effect of over 50% in size; also: potency is read from the fitted curve at half-maximal effect; as to activity change, negative = inhibition: series mostly up to about 120 µM
Sequence of Cytochrome P450 2C9 (Homo sapiens) (P11712 whole entry, looked up): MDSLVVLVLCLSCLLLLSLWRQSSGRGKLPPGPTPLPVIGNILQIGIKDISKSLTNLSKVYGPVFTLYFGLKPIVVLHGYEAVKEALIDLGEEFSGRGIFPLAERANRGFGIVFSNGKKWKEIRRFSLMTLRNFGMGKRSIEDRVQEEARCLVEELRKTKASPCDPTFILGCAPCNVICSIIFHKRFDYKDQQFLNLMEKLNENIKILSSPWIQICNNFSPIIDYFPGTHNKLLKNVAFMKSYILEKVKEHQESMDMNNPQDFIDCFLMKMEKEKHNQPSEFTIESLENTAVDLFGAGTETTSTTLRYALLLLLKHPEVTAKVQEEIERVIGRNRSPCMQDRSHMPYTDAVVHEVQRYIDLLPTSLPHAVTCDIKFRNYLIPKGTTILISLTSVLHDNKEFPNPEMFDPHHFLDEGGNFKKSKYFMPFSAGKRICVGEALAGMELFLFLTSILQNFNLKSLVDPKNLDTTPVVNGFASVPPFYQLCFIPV
Summary of the method: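 P450-Glo proluciferin substrate with CYP2C9 enzyme; 10 min RT preincubation, then NADPH regeneration 1 h at 37C; luciferin detection reagent 20 min RT, luminescence in relative luminescence units.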

[13] = target: Cytochrome P450 1A2 (Homo sapiens) (UniProt P05177); assay: Cytochrome P450 Family 1 Subfamily A Member 2 (CYP1A2) small molecule antagonists: luciferase reporter qHTS assay (AID 1671199); also: nearly all actives have a fitted effect of over 50% in size; also: potency is read from the fitted curve at half-maximal effect; as to activity change, negative = inhibition: series mostly up to about 120 µM
Sequence of Cytochrome P450 1A2 (Homo sapiens) (P05177 whole entry, looked up): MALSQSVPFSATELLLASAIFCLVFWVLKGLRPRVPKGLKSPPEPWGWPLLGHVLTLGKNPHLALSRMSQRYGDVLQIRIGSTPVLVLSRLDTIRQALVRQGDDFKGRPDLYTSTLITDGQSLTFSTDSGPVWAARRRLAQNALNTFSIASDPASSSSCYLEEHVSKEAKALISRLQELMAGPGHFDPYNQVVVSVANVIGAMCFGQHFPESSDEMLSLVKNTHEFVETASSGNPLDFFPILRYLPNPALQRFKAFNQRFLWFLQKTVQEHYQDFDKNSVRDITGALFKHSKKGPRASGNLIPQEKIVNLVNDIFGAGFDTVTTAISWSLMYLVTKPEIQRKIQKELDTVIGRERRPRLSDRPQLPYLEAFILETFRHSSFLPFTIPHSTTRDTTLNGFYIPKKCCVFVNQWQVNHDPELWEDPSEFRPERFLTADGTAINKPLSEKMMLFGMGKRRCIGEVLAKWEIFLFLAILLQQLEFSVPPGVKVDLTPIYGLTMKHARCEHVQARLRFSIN
Summary of the method: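 Compounds were incubated with CYP1A2 and a luminogenic proluciferin substrate for 10 min at room temperature before the reaction was started with NADPH regeneration solution. After 1 h, detection reagent was added and light output, proportional to CYP activity, was recorded.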

[14] = target: Voltage-gated inwardly rectifying potassium channel KCNH2 (Homo sapiens) (UniProt Q12809); assay: Human Ether-a-go-go-Related Gene (hERG) channel small molecule antagonists: fluorescence cell-based qHTS assay (AID 1671200); also: nearly all actives have a fitted effect of over 50% in size; also: potency is read from the fitted curve at half-maximal effect;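 as to activity change, negative = inhibition: hERG-expressing U2OS cells given a thallium stimulus after FluxOR II dye loading; series mostly up to about 77 µM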
Sequence of Voltage-gated inwardly rectifying potassium channel KCNH2 (Homo sapiens) (Q12809 whole entry, looked up): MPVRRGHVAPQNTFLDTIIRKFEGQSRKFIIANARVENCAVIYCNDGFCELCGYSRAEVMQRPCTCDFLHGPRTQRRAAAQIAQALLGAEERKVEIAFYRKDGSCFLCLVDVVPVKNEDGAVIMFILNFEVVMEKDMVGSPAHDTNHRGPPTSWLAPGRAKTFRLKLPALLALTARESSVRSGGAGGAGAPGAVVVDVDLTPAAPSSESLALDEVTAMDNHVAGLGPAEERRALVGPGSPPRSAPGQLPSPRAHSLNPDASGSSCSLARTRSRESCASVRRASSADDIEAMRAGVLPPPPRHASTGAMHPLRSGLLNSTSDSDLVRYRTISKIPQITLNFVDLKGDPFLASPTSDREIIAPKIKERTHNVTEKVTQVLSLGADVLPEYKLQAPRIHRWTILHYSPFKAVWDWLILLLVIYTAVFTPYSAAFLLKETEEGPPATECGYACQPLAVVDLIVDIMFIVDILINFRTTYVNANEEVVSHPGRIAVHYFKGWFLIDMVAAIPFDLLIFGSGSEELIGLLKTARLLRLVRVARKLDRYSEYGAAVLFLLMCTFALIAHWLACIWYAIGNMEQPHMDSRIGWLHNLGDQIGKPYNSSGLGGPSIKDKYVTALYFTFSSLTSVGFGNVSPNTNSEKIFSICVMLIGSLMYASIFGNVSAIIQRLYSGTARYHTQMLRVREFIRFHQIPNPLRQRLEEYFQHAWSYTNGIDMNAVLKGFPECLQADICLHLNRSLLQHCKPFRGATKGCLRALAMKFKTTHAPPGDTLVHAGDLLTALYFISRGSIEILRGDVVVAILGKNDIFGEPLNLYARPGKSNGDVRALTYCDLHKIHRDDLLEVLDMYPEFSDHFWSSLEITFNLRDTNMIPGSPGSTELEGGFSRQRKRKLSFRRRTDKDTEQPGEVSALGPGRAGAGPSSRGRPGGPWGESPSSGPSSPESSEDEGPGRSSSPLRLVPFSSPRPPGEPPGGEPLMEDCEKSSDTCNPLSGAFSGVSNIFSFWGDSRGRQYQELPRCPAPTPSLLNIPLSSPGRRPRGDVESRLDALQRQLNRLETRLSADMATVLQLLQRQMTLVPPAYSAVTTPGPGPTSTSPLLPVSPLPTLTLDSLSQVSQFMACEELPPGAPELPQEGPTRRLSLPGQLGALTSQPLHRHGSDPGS
Summary of the method: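 Quantitative HTS in hERG-U2OS cells: thallium entry through the channel reports activity, read as continuous 480/540 nm fluorescence over 2 min after stimulus addition.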

[15] = target: Cytochrome P450 3A4 (Homo sapiens) (UniProt P08684); assay: Cytochrome P450 Family 3 Subfamily A Member 4 (CYP3A4) small molecule antagonists: luciferase reporter qHTS assay (AID 1671201); also: nearly all actives have a fitted effect of over 50% in size; also: potency is read from the fitted curve at half-maximal effect; as to activity change, negative = inhibition: series mostly up to about 120 µM
Sequence of Cytochrome P450 3A4 (Homo sapiens) (P08684 whole entry, looked up): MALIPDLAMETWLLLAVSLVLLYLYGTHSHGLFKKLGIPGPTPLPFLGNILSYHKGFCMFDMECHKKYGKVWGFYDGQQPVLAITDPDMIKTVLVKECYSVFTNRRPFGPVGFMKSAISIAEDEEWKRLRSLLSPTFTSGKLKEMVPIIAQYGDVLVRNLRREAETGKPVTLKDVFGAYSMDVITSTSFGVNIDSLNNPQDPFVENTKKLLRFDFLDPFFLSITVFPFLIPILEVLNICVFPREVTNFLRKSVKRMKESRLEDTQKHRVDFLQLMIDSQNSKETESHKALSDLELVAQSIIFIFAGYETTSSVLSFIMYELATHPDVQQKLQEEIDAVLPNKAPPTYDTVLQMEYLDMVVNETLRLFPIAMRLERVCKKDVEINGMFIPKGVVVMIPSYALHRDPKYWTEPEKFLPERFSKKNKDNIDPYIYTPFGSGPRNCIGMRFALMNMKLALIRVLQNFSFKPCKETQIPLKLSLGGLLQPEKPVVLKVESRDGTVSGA
Summary of the method: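 Inhibition of CYP3A4 is measured as loss of light: the enzyme converts a proluciferin substrate to luciferin, detected luminescently. Reaction ran 1 h at room temperature with NADPH regeneration after a 10 min compound preincubation.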

[16] = Caspase-3/7 induction in HepG2 cells by small molecules, qHTS cell viability counter screen (AID 1346981); also: series mostly up to about 92 µM; nearly all actives have a fitted effect of over 30% in size
Summary of the method: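 Cell viability is measured as a cytotoxicity counter screen alongside the Caspase-Glo 3/7 readout in identical wells. Wild-type HepG2 cells are treated with test compounds for 16 hr at 37 C before CellTiter-Fluor addition and a 1-hr incubation.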

[17] = target: Nuclear receptor subfamily 1 group I member 2 (Homo sapiens) (UniProt O75469); assay: Human pregnane X receptor (PXR) small molecule agonists, qHTS assay (AID 1346982); also: nearly all actives have a fitted effect of over 35% in size; also: potency is read from the fitted curve at half-maximal effect
Summary of the method: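 Cells: HepG2 stably carrying PXR-Luc. Medium held 5% charcoal-stripped FBS. Compounds in DMSO added after 5 hr plating, incubated 24 hr, then luminescence quantified with ONE-Glo.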

[18] = target: Cytochrome P450 2D6 (Homo sapiens) (UniProt P10635); assay: Cytochrome P450 Family 2 Subfamily D Member 6 (CYP2D6) small molecule antagonists: luciferase reporter qHTS assay (AID 1671196); also: nearly all actives have a fitted effect of over 50% in size; also: potency is read from the fitted curve at half-maximal effect; as to activity change, negative = inhibition: series mostly up to about 120 µM
Sequence of Cytochrome P450 2D6 (Homo sapiens) (P10635 whole entry, looked up): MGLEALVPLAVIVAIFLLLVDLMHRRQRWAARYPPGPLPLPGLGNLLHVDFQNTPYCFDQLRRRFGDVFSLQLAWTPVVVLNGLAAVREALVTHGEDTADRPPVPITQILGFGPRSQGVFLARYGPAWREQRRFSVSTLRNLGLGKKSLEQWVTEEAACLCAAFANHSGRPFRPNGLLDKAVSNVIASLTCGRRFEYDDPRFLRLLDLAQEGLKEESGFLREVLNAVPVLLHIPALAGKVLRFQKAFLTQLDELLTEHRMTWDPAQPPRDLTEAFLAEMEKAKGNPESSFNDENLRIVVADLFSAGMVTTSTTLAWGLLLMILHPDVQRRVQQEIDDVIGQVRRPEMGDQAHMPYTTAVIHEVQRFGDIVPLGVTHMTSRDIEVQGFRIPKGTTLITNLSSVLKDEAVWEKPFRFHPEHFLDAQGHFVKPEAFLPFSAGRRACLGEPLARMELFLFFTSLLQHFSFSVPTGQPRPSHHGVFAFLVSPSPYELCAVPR
Summary of the method: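 Enzyme and proluciferin substrate were first combined with test chemical for 10 min at room temperature. Adding NADPH regeneration solution started a 1 h reaction, stopped with luciferin detection reagent and read by luminescence 20 min later.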

[19] = Caspase-3/7 induction in CHO-K1 cells by small molecules, qHTS cell viability counter screen (AID 1346979); also: nearly all actives have a fitted effect of over 35% in size
Summary of the method: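 In the same wells as the caspase read, viability of compound-treated wild-type CHO-K1 cells was assessed using CellTiter-Fluor, added after 16hr at 37C and measured by fluorescence following 1hr further incubation.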
% is scaled to controls: 0 for no effect and ±100 for the full control effect.

O=C1c2ccccc2C(=O)C1C(=O)C(c1ccccc1)c1ccccc1
active: Potency [11] 21.9 µM | Potency [12] 1.38 µM | Potency [13] 15.5 µM
inactive: Potency [1] | Potency [2] | Potency [3] | max activation [4] -0.238% | Potency [5] | Potency [6] | Potency [7] | Potency [8] | Potency [9] | Potency [10] | Potency [14] | Potency [15]

CN1C[C@H](CNC(=O)OCc2ccccc2)C[C@@H]2c3cccc4c3c(cn4C)C[C@H]21
inactive: Potency [2] | Potency [3] | Potency [16] | Potency [17] | Potency [12] | Potency [13] | Potency [15]
active: Potency [1] 26.6 µM | Potency [7] 3.47 µM | Potency [8] 7.76 µM | Potency [9] 0.871 µM | Potency [10] 30.9 µM | Potency [14] 3.38 µM

O=C(CBr)c1ccccc1
inactive: Potency [1] | Potency [2] | Potency [16] | Potency [17] | Potency [7] | Potency [8] | Potency [9] | Potency [10] | Potency [14] | Potency [15]
active: Potency [18] 2.53 µM | Potency [11] 56.7 µM | Potency [13] 63.7 µM

CO[C@@H]1[C@H](OC(=O)NC(=O)CCl)CC[C@]2(CO2)[C@H]1[C@@]1(C)O[C@@H]1CC=C(C)C
inactive: activity change, negative = cytotoxicity [1] 1.62% [at 19 µM] | caspase activation [2] 1.54% [at 19 µM] | activity change, negative = cytotoxicity [16] -0.84% [at 19 µM] | activity, negative = inhibition [7] 2.96% [at 23.6 µM] | activity change, negative = inhibition [8] 0.618% [at 23.6 µM] | activity change, negative = inhibition [10] -0.551% [at 23.6 µM] | activity change, negative = inhibition [18] -6.64% [at 23.6 µM] | activity change, negative = inhibition [14] 7.85% [at 15.8 µM]
active: Potency [11] 21.8 µM | Potency [15] 7.74 µM

COCCOCCO
inactive: Potency [1] | Potency [2] | Potency [3] | Potency [16] | Potency [7] | Potency [8] | Potency [9] | Potency [10] | Potency [14]

CC(O)(CS(=O)(=O)c1ccc(F)cc1)C(=O)Nc1ccc(C#N)c(C(F)(F)F)c1 (configuration not stated)
active: Potency [17] 31.8 µM | Potency [11] 3.69 µM | Potency [12] 13.1 µM
inactive: Potency [1] | Potency [2] | Potency [16] | Potency [5] | Potency [6] | Potency [7] | Potency [8] | Potency [9] | Potency [10] | Potency [18] | Potency [13] | Potency [14]

N#Cc1ccc(Cl)cc1
inactive: Potency [1] | Potency [2] | Potency [19] | Potency [16] | Potency [17] | Potency [8] | Potency [10] | Potency [18] | Potency [11] | Potency [12] | Potency [13] | Potency [14]
